In PubChem BioAssay one finds composite z-score and z-score data, which are given here for 13 molecules.

Calls of active or inactive are those of the source.

A short description of experiment [1]: compounds binding Alexa647 anti-His antibody – biochemical, small-molecule microarray, 635 nm fluorescence, artefact control for SMM control protein annotation, primary screen (AID 1128).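 Also: score merges feature fluorescence with signal-to-noise for each printed compound spot.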 Particulars: higher = more signal.
Experiment [2] has as its system Human papillomavirus type 1a E7 protein (residues 1-88). Put plainly: HPV1a E7 small-molecule binders, primary screen, biochemical, small-molecule microarray, residues 1-88, 635 nm (AID 1129). Particulars: small-molecule microarray binding, fluorescence 635 nm; higher = more signal.
Experiment [3] deals with Focal adhesion kinase 1 (Homo sapiens) (UniProt Q05397). Put plainly: PTK2 protein binding on printed compound slides – biochemical, small-molecule microarray, 635/667 nm fluorescence, BSA, DTT, primary screen (AID 1130).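 Also: composite of spot emission at 667 nm and signal to noise over triplicate slides.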 Particulars: 635 nm fluorescence, higher = more signal.
The test system of experiment [4] is Fibrinogen (Alexa647-labelled). Put plainly: Alexa647-fibrinogen binding to printed small molecules – biochemical, small-molecule microarray, 635/667 nm fluorescence, artefact control for SMM control-protein annotation, profiling panel (AID 1131).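 Also: z-score merges 667 nm fluorescence with per-spot signal-to-noise over triplicate slides.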 Particulars: fibrinogen-A647 binding fluorescence, higher = more signal.
Experiment [5] addresses Follistatin (Homo sapiens) (UniProt P19883). Put plainly: FST protein binding to printed compounds – biochemical, small-molecule microarray, 635/667 nm fluorescence, primary screen (AID 1132). The note with it: 635 nm fluorescence, higher = more signal.
Experiment [6] addresses Fibroblast growth factor 2 (Homo sapiens) (UniProt P09038). Put plainly: basic fibroblast growth factor binding to printed compounds – biochemical, small-molecule microarray, 635/667 nm fluorescence, primary screen (AID 1133). Particulars: FGF2, fluorescence 635/667, higher = more signal.
A short description of experiment [7]: JC-1 mitochondrial potential readout, lung cancer cells – cell-based, A549, JC-1 fluorescence, basal, 24 h, 100 nL, profiling panel (AID 1138).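 Also: A549 lung adenocarcinoma cells under basal conditions with no added stimulus; test concentration not given here.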 Particulars: higher = more signal.
Another experiment relates to Lefty1. Put plainly: Lefty1 protein binding to printed compounds – biochemical, small-molecule microarray, 635/667 nm fluorescence, primary screen (AID 1139). The note with it: fluorescence 635/667, higher = more signal.
Experiment [8] has as its system wheat germ agglutinin (Triticum aestivum), Alexa647-labelled. The experiment in a line: Alexa647-WGA lectin binding to printed small molecules – biochemical, small-molecule microarray, 635/667 nm fluorescence, artefact control for SMM control-protein annotation, profiling panel (AID 1140).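 Also: score merges 667 nm feature emission with signal to noise over triplicate slides.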 The note with it: WGA-A647 binding, 635 nm fluorescence, higher = more signal.

Experiment [9] deals with Luciferin 4-monooxygenase (Photinus pyralis) (UniProt P08659). Put plainly: inhibition of purified Photinus pyralis luciferase – biochemical, luminescence, purified enzyme, 2006 set, primary screen (AID 1141).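 Also: cell-free assay with purified firefly luciferase at 100 ng per well in PBS; test concentration not given here.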 The note with it: purified firefly luciferase, SteadyGlo luminescence, 30 min; higher = more signal, called active from +8 up or from −8 down.
Sequence of Luciferin 4-monooxygenase (Photinus pyralis) (P08659 whole entry, looked up): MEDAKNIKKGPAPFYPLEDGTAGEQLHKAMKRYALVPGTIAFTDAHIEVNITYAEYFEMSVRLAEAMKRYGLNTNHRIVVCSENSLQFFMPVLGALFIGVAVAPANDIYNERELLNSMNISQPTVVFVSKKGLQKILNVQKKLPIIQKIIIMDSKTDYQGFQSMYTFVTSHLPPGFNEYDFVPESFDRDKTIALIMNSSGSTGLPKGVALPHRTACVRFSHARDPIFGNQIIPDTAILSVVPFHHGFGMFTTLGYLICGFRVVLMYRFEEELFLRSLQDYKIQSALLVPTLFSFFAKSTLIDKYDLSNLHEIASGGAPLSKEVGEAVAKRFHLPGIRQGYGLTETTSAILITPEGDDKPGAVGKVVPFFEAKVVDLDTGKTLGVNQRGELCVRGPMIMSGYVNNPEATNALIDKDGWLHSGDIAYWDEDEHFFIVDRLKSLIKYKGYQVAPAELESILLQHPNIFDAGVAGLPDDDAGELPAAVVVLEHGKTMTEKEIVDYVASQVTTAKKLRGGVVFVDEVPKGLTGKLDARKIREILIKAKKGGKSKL

Sequence of Follistatin (Homo sapiens) (P19883 whole entry, looked up): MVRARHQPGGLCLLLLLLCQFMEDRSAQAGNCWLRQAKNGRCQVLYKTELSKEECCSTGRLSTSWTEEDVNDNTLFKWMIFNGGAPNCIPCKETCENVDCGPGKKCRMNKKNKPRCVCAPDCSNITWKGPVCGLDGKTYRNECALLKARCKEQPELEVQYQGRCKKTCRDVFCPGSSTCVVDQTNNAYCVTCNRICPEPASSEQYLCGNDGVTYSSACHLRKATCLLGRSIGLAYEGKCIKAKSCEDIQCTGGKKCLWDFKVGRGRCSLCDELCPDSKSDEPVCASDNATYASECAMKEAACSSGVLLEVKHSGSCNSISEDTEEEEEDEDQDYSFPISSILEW
Sequence of Focal adhesion kinase 1 (Homo sapiens) (Q05397 whole entry, looked up): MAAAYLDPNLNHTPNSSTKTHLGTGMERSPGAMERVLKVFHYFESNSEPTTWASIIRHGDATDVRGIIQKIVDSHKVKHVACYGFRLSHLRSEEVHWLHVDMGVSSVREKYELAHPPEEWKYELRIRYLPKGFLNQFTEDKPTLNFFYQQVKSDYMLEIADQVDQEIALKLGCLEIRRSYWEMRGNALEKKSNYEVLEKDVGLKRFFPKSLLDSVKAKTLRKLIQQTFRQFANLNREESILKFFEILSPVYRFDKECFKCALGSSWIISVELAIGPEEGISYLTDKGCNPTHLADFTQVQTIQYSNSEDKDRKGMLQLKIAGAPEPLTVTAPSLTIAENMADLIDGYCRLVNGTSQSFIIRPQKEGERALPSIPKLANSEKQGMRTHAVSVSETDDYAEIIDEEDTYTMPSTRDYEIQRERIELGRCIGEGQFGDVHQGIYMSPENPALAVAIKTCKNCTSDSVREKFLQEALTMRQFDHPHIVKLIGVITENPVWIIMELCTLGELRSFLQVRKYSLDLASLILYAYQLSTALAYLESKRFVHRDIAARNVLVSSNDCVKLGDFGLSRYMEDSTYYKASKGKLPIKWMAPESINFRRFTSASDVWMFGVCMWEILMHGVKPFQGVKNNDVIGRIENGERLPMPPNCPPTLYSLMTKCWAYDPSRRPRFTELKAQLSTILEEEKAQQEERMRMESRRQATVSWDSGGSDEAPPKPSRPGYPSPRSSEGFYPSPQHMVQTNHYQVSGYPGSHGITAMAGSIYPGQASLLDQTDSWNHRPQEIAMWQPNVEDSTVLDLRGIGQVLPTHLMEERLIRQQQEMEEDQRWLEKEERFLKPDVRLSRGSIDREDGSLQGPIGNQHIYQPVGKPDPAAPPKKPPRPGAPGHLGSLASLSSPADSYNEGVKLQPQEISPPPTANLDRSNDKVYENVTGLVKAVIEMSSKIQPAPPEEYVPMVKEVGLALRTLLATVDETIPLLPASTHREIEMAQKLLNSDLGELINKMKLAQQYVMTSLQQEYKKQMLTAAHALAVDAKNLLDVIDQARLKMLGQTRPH
Sequence of Fibroblast growth factor 2 (Homo sapiens) (P09038 whole entry, looked up): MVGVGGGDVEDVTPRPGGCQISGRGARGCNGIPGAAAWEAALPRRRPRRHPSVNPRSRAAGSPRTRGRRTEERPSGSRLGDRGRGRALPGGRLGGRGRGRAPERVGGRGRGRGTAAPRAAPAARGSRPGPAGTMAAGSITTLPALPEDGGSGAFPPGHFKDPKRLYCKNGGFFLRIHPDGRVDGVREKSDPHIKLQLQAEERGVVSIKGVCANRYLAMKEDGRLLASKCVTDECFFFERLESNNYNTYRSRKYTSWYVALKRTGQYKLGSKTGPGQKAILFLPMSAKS

For `COc1ccc(C(=O)Nc2ccc3c(c2)[C@]2(O[C@@H](CCO)[C@H]([Si](C)(C)c4ccc(OC)cc4)[C@H]2C)C(=O)N3Cc2ccccc2)cc1`, the composite z-score was -0.155 in experiment [1]; 0.809 in experiment [2]; 0.411 in experiment [3]; 0.491 in [4]; 1.39 in [5]; 0.827 in experiment [6]. The composite z-score in the experiment with Lefty1 turned out to be 1.26; in [8], 0.161. Further, the z-score in experiment [7] is 0.168; in experiment [9] it was -0.777 (inactive).
As for `O=C1C2C=CC(C(O)c3ccc(Br)cc3)N(Nc3ccccc3)C2C(=O)N1c1ccccc1` (stereo not given), the composite z-score is 0.0876 in [1]; 1.14 in [2]; 0.081 in experiment [3]; 0.572 in experiment [4]; 0.52 in [5]; -0.364 in experiment [6]. Also, the composite z-score in the experiment with Lefty1 is -0.51; in experiment [8] it was 1.09. The z-score in [7] is 0.0103; in experiment [9] it was 0.296 (inactive).
With `CCCN1C(=O)[C@@]2(Cc3ccccc3)N=C(c3ccc(OCCCO)cc3)O[C@H]2c2ccccc21`, the composite z-score in [1] amounted to 0.856; in experiment [2] it was 1.08; in experiment [3], 0.86; in experiment [4], 0.753; in experiment [5], 1.42; in experiment [6] it was 1.73. In addition, the composite z-score with Lefty1 is 0.757; in experiment [8], 0.445. Further, the z-score in experiment [7] is 0.686; in experiment [9], -4.05 (inactive).
On to `C=CCN1C(=O)[C@@]2(O[C@@H](CCn3cc([C@H](O)c4ccccc4)nn3)[C@H]([Si](C)(C)c3ccc(OC)cc3)[C@H]2C)c2cc(NC(=O)c3ccc(OC)cc3)ccc21`, for which the composite z-score in experiment [1] was 0.623; in experiment [2] it was 0.931; in experiment [3] it was 0.386; in [4], 0.0475; in experiment [5], 0.987; in experiment [6], 0.518. Also, the results for the composite z-score (with Lefty1; in [8]) were 0.628 and -0.191, respectively. The z-score in experiment [7] was 0.763; in experiment [9], 0.427 (inactive).
Turning to `CCOc1cc(C(O)C2C=CC3C(=O)NC(=O)C3N2Nc2ccccn2)ccc1O` (stereo not given), the composite z-score is 0.227 in experiment [1]; 0.255 in experiment [2]; -0.0976 in experiment [3]; -0.32 in experiment [4]; 0.262 in experiment [5]; 0.835 in [6]. In addition, the values for the composite z-score (in the experiment with Lefty1; in [8]) were -0.0684 and -0.298, respectively. Also, the z-score in experiment [7] is 0.208; in experiment [9] it was 0.25 (inactive).
As for `Cc1ccc(S[C@]2(C(=O)O)CC(=O)N(Cc3ccccc3C(F)(F)F)[C@@H]2c2ccc(CO)cc2)cc1`, the composite z-score was -0.916 in experiment [1]; -0.543 in experiment [2]; 0.0068 in [3]; -0.772 in experiment [4]; -0.238 in experiment [5]; -1.18 in experiment [6]. The composite z-score with Lefty1 is -1.27; in [8] it was -0.475. Also, the figures for the z-score in experiment [7] and in experiment [9] were 0.391 and 0.989 (inactive), respectively.
Turning to `C=CCC(OC(C)=O)[C@@H]1[C@@H](N(Cc2cccc3ccccc23)C(=O)Cc2ccc(F)cc2)c2cc(OCCCO)ccc2N1C(=O)Cc1ccc(OC)cc1` (stereo not given in full), the composite z-score is -0.241 in [1]; -0.0072 in experiment [2]; -0.142 in experiment [3]; 0.766 in experiment [4]; 0.532 in experiment [5]; -0.109 in [6]. Also, the values for the composite z-score (in the experiment with Lefty1; in experiment [8]) were 0.391 and 0.672, respectively. In addition, the z-score in [7] was -0.189; in experiment [9], 0.678 (inactive).
In the case of `COc1ccccc1CN1C(=O)c2ccccc2[C@](Cc2ccccc2I)(C(=O)NCCN2CCOCC2)[C@@H]1c1ccc(CO)cc1`, the composite z-score in experiment [1] amounted to 0.74; in experiment [2], 1.18; in experiment [3] it was 0.467; in [4] it was 0.913; in experiment [5] it was 1.41; in experiment [6] it was 1.39. Besides, the composite z-score in the experiment on Lefty1 came out at 0.988; in experiment [8], 0.718. In addition, the figures for the z-score in experiment [7] and in experiment [9] were 2.51 and -1.06 (inactive), respectively.
As to `C=CC[C@@]1(C(=O)NCC(O)CO)N=C(c2ccc(OCCCO)cc2)O[C@@H]1c1ccccc1` (stereo not given in full), the composite z-score is 1.98 in experiment [1]; 0.932 in [2]; 0.307 in experiment [3]; 0.543 in [4]; 1.44 in experiment [5]; 1.02 in [6]. Moreover, the composite z-score with Lefty1 was determined as 0.0457; in [8], 1.27. The z-score is 1.01 in experiment [7] and -1.31 (inactive) in experiment [9].
`COC(=O)[C@@]1(Cc2ccc(OC)cc2)[C@H]2c3cc(C(=O)N(C)C)n(Cc4cc(C)n(C)n4)c3C[C@H]2CN1C(=O)c1ccccc1`: the composite z-score in experiment [1] was 1.08; in [2], 1.29; in experiment [3], 0.405; in [4], -0.842; in experiment [5], -0.396; in [6], -0.233. The composite z-score in the experiment with Lefty1 is -0.0189; in experiment [8], 0.262. Also, the z-score in experiment [7] was -1.14; in experiment [9], 1.01 (inactive).
In the case of `COc1ccc(C#Cc2ccc3c(c2)[C@]2(C(=O)N3)[C@H](C(N)=O)[C@H]3C(=O)O[C@H](c4ccccc4)[C@H](c4ccccc4)N3[C@@H]2c2ccc(O)cc2)cc1`, the composite z-score in experiment [1] was determined as 1.69; in [2], 1.22; in experiment [3], 1.6; in experiment [4], 0.844; in experiment [5], 0.658; in [6], 0.717. Besides, the composite z-score with Lefty1 came out at 0.339; in experiment [8] it was 0.317. The z-score in experiment [7] is -1.4; in [9], 0.734 (inactive).
With `O=C1NC(=O)C2C1C=CC(C(O)c1ccc(-c3ccccc3)s1)N2Nc1ccccn1` (stereo not given), the composite z-score in experiment [1] was 0.322; in experiment [2], 0.642; in experiment [3], 0.0118; in experiment [4] it was 0.347; in experiment [5] it was 0.689; in experiment [6] it was 0.0993. For the same molecule, the composite z-score was determined as 0.0042 with Lefty1 and 0.807 in experiment [8]. The z-score was 0.291 in [7] and -0.86 (inactive) in [9].
As to `C=CCN1C(=O)[C@@]2(O[C@@H](CCO)[C@H]([Si](C)(C)c3ccc(OC)cc3)[C@H]2C)c2cc(NC(=O)[C@H](C)O)ccc21`, the composite z-score in [1] turned out to be 2.01; in experiment [2], 1.19; in experiment [3] it was 1.38; in experiment [4], 0.114; in experiment [5] it was 0.346; in experiment [6] it was 0.0211. The composite z-score amounted to 0.582 in the experiment with Lefty1 and 0.98 in [8]. The z-score in [7] was 2.74; in [9] it was -0.676 (inactive).
